# Data: PubChem BioAssay AID371 (SRMLSC, 2006)
# In all, about 3,300 compounds went through this assay and about 280 (8.5%) were called active. This excerpt belongs to a sample that is enriched for actives. Values without a mark were called inactive.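 Rule for the calls: active = mean growth inhibition over the two runs of 50% or more; inactive = mean growth inhibition under 50%.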
# Assay: A549 NSCLC cell proliferation inhibitors – ATP luminescence, human non-small cell lung line, primary screen (AID 371);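 note: compound exposure lasted 72 h before the ATP read; 0% = untreated cell signal and 100% = no luminescence left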
# Conditions: at 10 µM, hits give high values
row,Structure (SMILES),growth inhibition
1,O=C(O)CCCCCN1C(=O)CCC1=O,-0.47%
2,O=C1c2ccccc2-c2onc3ccc(NCc4ccco4)c1c23,50.2% (active)
3,O=C(NCc1cccnc1)/C(=N\O)c1ccccc1,0.76%
4,CCN(CC)C(=O)c1ccc(O)c(OC)c1,-6.2%
5,Nc1c(C(=O)NCC2CCCO2)c2nc3ccccc3nc2n1/N=C/c1ccncc1 (stereo not given),2.51%
6,Cc1ccc(-n2ncc3c(N4CCC(C(N)=O)CC4)ncnc32)c(C)c1,7.75%
7,Oc1ccc(Br)cc1CNn1cnnc1,3.94%
8,CC(=O)C(=[N+]=[N-])C(=O)NCc1ccccc1,-2.8%
9,CN(CC(O)COc1ccc(OCC(O)CN(C)C2CCCCC2)cc1)C1CCCCC1 (stereo not given),50.1% (active)
10,CCOC(=O)C1=C(C)NC(SCC(=O)Nc2nc(C)cs2)=C(C#N)C1c1cccs1 (stereo not given),86.8% (active)
11,O=C(NCc1ccco1)c1ccc(=O)oc1,-3.09%
12,C=CCOC(=O)C1=C(C)NC(SCC(=O)Nc2ccc(C)c(Cl)c2)=C(C#N)C1c1ccco1 (stereo not given),84.2% (active)
13,COc1ccc(C2=Nn3c(nnc3-c3ccccn3)SC2)cc1OC,3.8%
14,O=c1[nH]c(-c2ccccn2)nc2ccccc12,57.6% (active)
15,COc1ccccc1C(=O)Nc1cc(Cl)ccc1O,-0.89%
16,Cc1nn(-c2ccccc2)c2c1C(c1ccc(F)cc1F)C(C#N)=C(N)O2 (stereo not given),17%
17,C[C@]12CC[C@@H]3c4ccc(OS(=O)(=O)O)cc4CC[C@H]3[C@@H]1CCC2=O,-4%
18,CC12CN3CC(=O)N4CC5(C)CN(CC(C)(C4)C5=O)C(=O)CN(C1)CC(C)(C3)C2=O,1.18%
19,O=C(O)C1[C@H]2C(=O)N(Cc3cccs3)C[C@]23C=C[C@H]1O3 (stereo not given in full),4.5%
20,CN=c1sc2ccccc2n1CC(O)COCc1ccco1 (stereo not given),-6.68%
21,CC(C)Cc1nc(N2CCCCC2)c(C#N)c2c1CCC2,20.9%
22,CSc1nc(C)c2c(c1C#N)CCCC2,11.1%
23,C=CCOc1nc2c(c(=O)n(C)c(=O)n2C)n1Cc1c(Cl)cccc1Cl,25.2%
24,Cc1ccc(OCC(=O)N(C)CCc2ccccn2)cc1,-1.84%
25,COC(=O)c1cc(=O)n2c(-c3ccc(OC)cc3)csc2n1,-0.07%

row,Structure (SMILES),growth inhibition
1,COc1ccc(N2CCN(C3CC(=O)NC3=O)CC2)cc1 (stereo not given),1.16%
2,Cc1nccn1-c1cc(C(C)C)c(C#N)c2nc3ccccc3n12,2.71%
3,CCCCNC(=O)C(C#N)c1nc2ccccc2nc1N1CCN(Cc2ccc3c(c2)OCO3)CC1 (stereo not given),11.1%
4,O=C(Nc1ccccc1)c1cc(N2CCOCC2)nc2ccccc12,8.97%
5,Cn1c(=O)oc2cc(C(=O)c3ccccc3)ccc21,13.3%
6,CCCCCNc1nc(N2CCCC2)c2c(c1C#N)CCN(C)C2,95.5% (active)
7,COCCCNc1nc2c(c(=O)n(C)c(=O)n2C)n1Cc1cccc(OC)c1,33.1%
8,COc1cccc(NC(=O)CC2SC(=Nc3ccccc3)NC2=O)c1 (stereo not given),19.4%
9,CCCCCCSC1=C(C#N)C(c2ccccc2)CC(=O)N1 (stereo not given),17.1%
10,CCCc1[nH]n(-c2nc3ccccc3s2)c(=O)c1C=NCCN1CCOCC1,3.16%
11,CCCc1nc(NC2CCCCC2)c(C#N)c2c1COC(C)(C)C2,51.4% (active)
12,CCC1=Nc2ccccc2NC2=C1C(=O)CCC2,1%
13,CN(C)CCCN1c2ccccc2Sc2ccc(Cl)cc21,92.2% (active)
14,COc1cccc(Cn2c(NCc3ccccn3)nc3c2c(=O)n(C)c(=O)n3C)c1,23.9%
15,CN(C)CCCN1c2ccccc2CCc2ccccc21,16.1%
16,c1ccc(N2CCN(c3nc(-c4ccccn4)nc4ccccc34)CC2)cc1,64.6% (active)
17,COc1cc2nc(N3CCN(C(=O)C4CCCO4)CC3)nc(N)c2cc1OC (stereo not given),15.4%
18,COc1ccc2c(c1)[nH]c1c(=O)n(CC3CCCO3)cnc12 (stereo not given),8.24%
19,COc1cc(C2Nc3cccc4cccc(c34)N2)cc(OC)c1OC(C)=O,68.5% (active)
20,COc1ccccc1N=Cc1nc(-c2ccccc2)oc1OC(C)=O,51.8% (active)
21,COC(=O)c1ccc(Oc2nc3ccccc3n3c(C)nnc23)cc1,-4%
22,N#Cc1nc(COc2ccc(Br)cc2)oc1N1CCCC1,31.8%
23,COc1ccccc1C(CC(=O)Nc1nccs1)c1ccco1 (stereo not given),11.7%
24,COc1cccc(/C(O)=C2\C(=O)C(=O)N(c3ccccn3)C2c2ccccc2OC)c1 (stereo not given),6.79%
25,Fc1ccccc1-c1nc(NCCCN2CCOCC2)c2ccccc2n1,4.04%
